An excerpt weighted towards active compounds, which were near 5.5% of everything screened.
uPA generation: qHTS for Inhibitors of Cell Surface uPA Generation | hit rate 0.31% among 330,000 | cell surface uPA generation assay, qHTS | Potency, µM (highest dose often 38.3 µM), for the others: top-dose activity change, negative = inhibition, usual class: inhibitors; active means well fitted inhibition curve with a large enough effect; inconclusive means small, poorly fitted or top-dose-only effect; inactive means no such curve, though single readings can be large or run the other way; tested in mouse RAW 264.7 cells; further: on the % scale 0 is the no-effect control and ±100 the full control effect; nearly all actives have a fitted effect of over 55% in size
RORg inh: qHTS for inhibitors of ROR gamma transcriptional activity; Nuclear receptor ROR-gamma (Mus musculus), P51450; Drosophila S2 Gal4-RORgamma UAS-luciferase reporter, 20 h; Potency, µM (highest dose often 53.6 µM), without a hit: at the top dose activity change, negative = inhibition, most hits filed as inhibitors; hit rate 5.4% among 310,000; AID 2551, 2010; further: on the % scale 0 is the no-effect control and ±100 the full control effect; nearly all actives have a fitted effect of over 60% in size
Target sequence (P51450 whole entry, looked up, the tested form may be a part): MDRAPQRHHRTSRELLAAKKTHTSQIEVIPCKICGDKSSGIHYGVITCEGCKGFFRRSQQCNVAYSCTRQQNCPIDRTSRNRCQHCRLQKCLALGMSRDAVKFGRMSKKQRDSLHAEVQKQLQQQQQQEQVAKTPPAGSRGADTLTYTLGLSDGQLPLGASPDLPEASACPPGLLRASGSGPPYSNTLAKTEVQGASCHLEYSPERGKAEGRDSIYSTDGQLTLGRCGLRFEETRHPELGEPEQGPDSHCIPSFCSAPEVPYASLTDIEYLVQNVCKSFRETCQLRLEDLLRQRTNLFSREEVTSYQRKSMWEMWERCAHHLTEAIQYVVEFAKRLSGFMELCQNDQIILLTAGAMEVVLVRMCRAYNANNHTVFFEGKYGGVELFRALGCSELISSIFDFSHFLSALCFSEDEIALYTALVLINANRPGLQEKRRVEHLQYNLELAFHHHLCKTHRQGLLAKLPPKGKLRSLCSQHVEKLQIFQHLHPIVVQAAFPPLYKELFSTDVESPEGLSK
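A Gal4/UAS one-hybrid system in insect cells: metallothionein-promoter Gal4–ROR gamma fusion plus Photinus luciferase reporter. Copper sulfate 700 uM final, 20 hr ambient incubation, luminescent detection after 10 min with reagent.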
Gal4-VP16 FLuc: VP16 counterscreen qHTS for inhibitors of ROR gamma transcriptional activity; Drosophila S2 Gal4-VP16 UAS-luciferase, luminescence, 20 h; hit rate 3.5% among 310,000; Potency, µM (doses to about 53.6 µM), for the others: at the top dose activity, negative = inhibition, actives largely listed as inhibitors;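 further: Gal4-VP16 expression switched on by copper sulfate through the metallothionein promoter; on the % scale 0 is the no-effect control and ±100 the full control effect; nearly all actives have a fitted effect of over 50% in size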
Mito fusion yeast: qHTS Assay for Small Molecule Inhibitors of Mitochondrial Division or Activators of Mitochondrial Fusion; hit rate 0.23% among 320,000; S. cerevisiae fusion-defective mutant growth rescue, CellTiterGlo 48 h; AID 485298, 2010; Potency, µM (top dose mostly 46.1 µM), for the others: at the highest dose growth rescue (activation), usual class: activators; further: % of control where 0% means no effect; nearly all actives have a fitted effect of over 45% in size
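Temperature-sensitive fusion-defective S. cerevisiae (e.g. fzo1-1, mgm1-5) were grown with compound in YPEG medium (3% ethanol, 3% glycerol) for 48 hours at 37C. Growth rescue was measured as viability by CellTiterGlo luminescence after 10 minutes at ambient.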
a7 integrin act: qHTS for Activators of Integrin-Mediated Alleviation for Muscular Dystrophy | Potency, µM (top dose mostly 38.3 µM), inactives show at the top dose activation, usual class: activators | alpha7betagal myoblasts, beta-gal FDG fluorescence, 48 h | hit rate 0.064% among 350,000;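 further: 100% = response of the positive control SU9516; nearly all actives have a fitted effect of over 60% in size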
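Alpha7betagal+/- myoblasts (passage 13) were plated 16-24 hr, then exposed to compounds (1:260 dilution of DMSO stock) for 48 hours at 37C. After MPER lysis, β-galactosidase reporter activity was read as FDG fluorescence (ex 480/em 540) after 30 minutes.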
Chronic BCR inh: qHTS Assay to Find Inhibitors of Chronic Active B-Cell Receptor Signaling | ABC-DLBCL IkBa-CBG/CBR reporter, luminescence ratio, 4 h | hit rate 0.05% among 340,000 | Potency, µM (doses to about 46.1 µM), inactives show top-dose activity change, negative = inhibition, hits mostly inhibitors | AID 493014, 2011; active means well fitted inhibition curve with a large enough effect in the signal ratio, with a control signal flat, not every such curve was filed as active; inconclusive means small, poorly fitted or top-dose-only effect, or effect the other way, or a change in a side signal; the % refers to the signal ratio;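 further: plate controls were basal doxycycline-induced cells for no effect and cells given 10 µM MG132 for full effect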
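TMD8 ABC-DLBCL cells carrying doxycycline-inducible green luciferase fused to IkappaBalpha plus unfused red luciferase were exposed to compounds (up to 46 uM) for 4 hrs at 37C. Activity came from the overlap-corrected green/red luminescence ratio.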
The depositor's hits bear a star; ? = inconclusive; . = not tested or not shown; [ ] = dose if it differs, or a comment. Unless noted, the call rests on the fitted dose curve; in most records, active means well fitted curve in the direction sought with a large enough effect; inconclusive means small, poorly fitted or top-dose-only effect, or another doubt; inactive means no such curve, though single readings can be large; an effect the other way counts as inactive or inconclusive. Potency means the concentration at half of the fitted maximal effect.

SMILES	uPA generation	RORg inh	Gal4-VP16 FLuc	Mito fusion yeast	a7 integrin act	Chronic BCR inh
O=C(NCCN1C(=O)S/C(=C\c2ccccc2Cl)C1=O)C1=COCCO1	7.9µM*	.	.	7%	-41%	-3%
CCN(CC)C(=S)SSC(=S)N(CC)CC	?	1.1µM*	1µM*	-68%	.	?
COc1cc(/C=N/Nc2ccc(C(=O)O)cc2)cc(OC)c1OC	1%	?	?	-1%	15%	?
CC(C)(C)c1ccc(O)c(O)c1	?	?	?	-1%	.	-9%
CCc1ccc(/C=C2\SC(=S)N(CCCC(=O)Nc3ccc(C(=O)O)cc3)C2=O)cc1	-1%	4µM*	?	-7%	16%	?
O=c1c2ccccc2nc(-c2ccc(Cl)cc2Cl)n1O	0%	10µM*	?	-4%	20%	1%
COc1ccc(-n2c(-c3ccco3)n[nH]c2=S)cc1	3%	10%[10 µM]	?	0%	-18%	0%
Clc1ccc(-n2ncc3c(N4CCCCCC4)ncnc32)cc1	?	?	14µM*	-2%	17%	?
Cc1ccc(/C=N/n2c(-c3ccncc3)n[nH]c2=S)cc1	3%	8.9µM*	13µM*	?	-20%	1%
Cc1c2c(nc3ccccc13)CCC(C)C2 (stereo not given)	-6%	11µM*	-23%	-4%	7%	-1%
CCN(C(=S)Nc1ccccc1F)C1CCCCC1	0%	13µM*	3%	-8%	-44%	-2%
COc1ccc(C(=O)OC(C)C(=O)NC(C)CCc2ccccc2)cc1[N+](=O)[O-] (stereo not given)	-2%	-2%	-4%	1%	2%	-3%
Cc1ccc(-n2c(C)cc(/C=N/NC(=O)c3ccncc3)c2C)cc1	.	7.9µM*	?	-1%	-9%	2%
Cc1ccc(C)c(NC2=C(Cl)C(=O)OC2OC(=O)c2ccco2)c1 (stereo not given)	?	11µM*	?	0%	-53%	11%
N#Cc1ccc(CS(=O)(=O)c2ccccc2)cc1	.	-5%	-14%	.	.	.
CCCc1cc(C(=O)NNC(=S)NCC)c2ccccc2n1	5%	-40%	?	-4%	-7%	3%
O=C(O)c1ccccc1-c1ccc(C(F)(F)F)cc1	.	4%	1%	.	.	.
COc1cc2c(cc1OC)C(C)N(S(=O)(=O)c1ccc(Cl)nc1)CC2 (stereo not given)	14%	0%	4%	-5%	-3%	-1%
Cc1ccc(S(=O)(=O)/N=C(\N)Nc2nc(C)c3ccccc3n2)cc1	-1%	23%	-15%	2%	24%	-9%
COc1ccc(OC)c(C2=Nn3c(nnc3-c3ccc(OC)c(OC)c3)SC2)c1	.	-27%	28%	.	.	.
Cc1ccc(NCCC(=O)c2cccc([N+](=O)[O-])c2)c(C)c1	.	10µM*	?	0%	-43%	8%
O=C(NNC1=C(C(=O)C(F)(F)F)CCC1)c1ccc(Cl)cc1	2%	11µM*	?	6%	8%	?
CCOC(=O)c1cccc(N)c1	.	10%[10 µM]	-5%	.	.	.
O=C(N/N=C/c1oc(O)c2ccccc12)c1ccccc1O	-8%	?	-1%	4%	-5%	?
C[C@@]12CC(=O)C3=C(CCCC3=O)N1CCc1ccccc12	.	7%	-2%	.	.	.
SMILES	uPA generation	RORg inh	Gal4-VP16 FLuc	Mito fusion yeast	a7 integrin act	Chronic BCR inh
CCCCCC(CC)COC(=O)CC(C(=O)OCC(CC)CCCC)S(=O)(=O)O (stereo not given)	.	-27%	-5%	.	.	.
O=c1[nH]c2ccccc2nc1N1CCOCC1	-4%	15%	-5%	1%	9%	0%
Cn1c(N=NC(=O)c2ccccc2)c(O)c2ccccc21	-21%	8.9µM*	?	24%	6%	?
CC(=O)Nc1ccc(C(=O)CCl)cc1	?	4.5µM*	?	?	.	?
Fc1ccc(COc2cccc(CNCc3ccncc3)c2)cc1	-1%	?	?	-1%	-32%	-1%
COC(=O)C1=NNC2(C)C(=O)N(c3ccc(C)cc3)C(=O)C12 (stereo not given)	3%	1%	7%	-3%	10µM*	-11%
O=C(c1cccs1)N1CCc2ccccc21	?	0%[0.365 µM]	.	4%	15%	1%
CCN1CCC2(CC1)N=C(c1ccc(F)cc1)C(=S)N2C(=O)c1ccc(C(C)(C)C)cc1	-2%	4µM*	?	-7%	6%	-2%
O=C1C=C(c2cccc(Cl)c2O)C[C@@H](c2ccc(Cl)cc2)C1	9%	.	.	13µM*	16%	?
COc1cc(SC)ccc1C(=O)Nc1nc2ccccc2[nH]1	-17%	0.1µM*	0.32µM*	-54%	-13%	?
COc1ccccc1CNC(=O)[C@H](C)NC(=O)C1CCN(C(=O)[C@H](CCSC)NC(=O)OC(C)(C)C)CC1	5%	-8%	0%	0%	0%	?
COc1ccc(/C=C2\SC(=O)N(CC(=O)NC3CCS(=O)(=O)C3)C2=O)cc1 (stereo not given)	-19%	-43%	3%	-4%	1%	0%
O=S(=O)(O)CC(S)CS (stereo not given)	.	15%	-5%	.	.	.
Oc1ccccc1C=NNC(=S)NN=Cc1ccccc1O	-9%	.	.	.	-35%	.
CC(C)(C)c1cc(OS(C)(=O)=O)ccc1O	2%	21%	?	14%	7%	?
CCCn1c(=S)[nH]c2ccccc2c1=O	-5%	2.8µM*	7.9µM*	-3%	-23%	?
Cc1cc(Cl)ccc1NC(=S)NCc1ccccc1Cl	-1%	5µM*	4µM*	27%	-25%	?
Brc1cccc(/C=N/Nc2nc(N3CCCCC3)nc(N3CCCCC3)n2)c1	.	-5%	0%	-2%	.	1%
